Compound activity: PubChem, National Center for Advancing Translational Sciences (NCATS)
BAZ2B inh: BAZ2B (human) inhibition. Potency, µM (titrated, usually from 114 µM), without a hit: at the highest dose activity change, negative = inhibition, hits mostly inhibitors. 4.4% of 360,000 active. AlphaScreen BAZ2B-H3K14Ac peptide displacement. AID 504333; note: % is set by controls: 0 for no effect and ±100 for the full control effect; nearly all actives have a fitted effect of over 60% in size
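Inhibition is scored as reduced AlphaScreen emission. The BAZ2B/b-H3(5-23)K14Ac complex (50 nM each) in PBS pH 7.4, 0.01% Tween-20 meets compound (up to 110 uM) for 30 min at RT before bead addition.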
HP1b chromo inh: blocks HP1-beta chromodomain binding to methylated histone tails; AlphaScreen HP1-beta / biotin-H3K9me3 peptide binding; Potency, µM (doses to about 114 µM), without a hit: top-dose activity change, negative = inhibition, most hits filed as inhibitors; 0.56% of 390,000 active; note: nearly all actives have a fitted effect of over 70% in size
Target sequence (P83916 whole entry, looked up): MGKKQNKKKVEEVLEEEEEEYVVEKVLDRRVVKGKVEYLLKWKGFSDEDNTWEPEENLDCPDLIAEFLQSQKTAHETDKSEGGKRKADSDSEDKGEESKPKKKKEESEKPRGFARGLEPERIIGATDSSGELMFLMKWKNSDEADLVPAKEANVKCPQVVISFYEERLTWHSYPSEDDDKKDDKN
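Compound inhibition of the preformed complex between 50 nM HP1-beta and 50 nM biotinylated H3K9me3 peptide was read by AlphaScreen. Buffer was PBS pH 7.4 with 0.01% Tween-20. Incubations ran 30 min at room temperature, with 10 ug/mL donor/acceptor beads.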
Sfp PPTase inh: inhibitors of Bacillus subtilis Sfp phosphopantetheinyl transferase. Potency, µM, inactives show largest response in the series, negative = inhibition, most hits filed as inhibitors. Biochemical Sfp PPTase activity, qHTS. AID 1490. Q9F4F7. 3.5% of 310,000 active;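 note: the enzyme is Sfp with the accession as filed and its product quenches rhodamine fluorescence; 0% = enzyme reaction without inhibitor and -100% = no enzyme wells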
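Reaction rates are the 30-min fluorescence difference (ex 525, em 598 nm) in wells containing 15 nM Sfp, 5 uM rhodamine-CoA and 12.5 uM BHQ-2-YbbR at pH 7.6 with 10 mM MgCl2.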
L3MBTL1 block: inhibitors of human L3MBTL1 | Q9Y468 | AlphaScreen L3MBTL1–H3K9me1 peptide binding | Potency, µM (top dose mostly 57.1 µM), inactives show at the highest dose activity, negative = inhibition, hits mostly inhibitors | 0.66% of 230,000 active | AID 485360; note: % is set by controls: 0 for no effect and ±100 for the full control effect; nearly all actives have a fitted effect of over 60% in size
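First, the protein-peptide complex forms for 30 min at room temperature (L3MBTL1 50 nM, biotinylated H3K9me1 peptide 75 nM). Next, compounds are pin-transferred and incubated 30 min. Finally, AlphaScreen beads are added and read after 30 min.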
G9a block: blocks human histone lysine methyltransferase G9a. Q96KQ7. G9a H3K9 monomethylation, AlphaScreen, 2 h. Potency, µM (top dose mostly 102 µM), for inactives: at the top dose activity, negative = inhibition, hits mostly inhibitors. 8.8% of 350,000 active. AID 504332; note: % is set by controls: 0 for no effect and ±100 for the full control effect; nearly all actives have a fitted effect of over 75% in size
Target sequence (Q96KQ7 913-1193 limits assumed): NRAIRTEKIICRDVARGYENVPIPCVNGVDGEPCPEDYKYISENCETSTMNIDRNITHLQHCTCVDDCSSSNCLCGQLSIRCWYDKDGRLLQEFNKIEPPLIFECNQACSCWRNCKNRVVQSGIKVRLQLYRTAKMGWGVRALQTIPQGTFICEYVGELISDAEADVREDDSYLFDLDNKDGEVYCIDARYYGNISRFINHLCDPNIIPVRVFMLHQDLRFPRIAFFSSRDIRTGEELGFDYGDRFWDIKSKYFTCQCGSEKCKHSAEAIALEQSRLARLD
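Quantitative HTS format: methyltransferase activity on a biotin-tagged H3K9 peptide is measured by AlphaScreen, using a rabbit anti-monomethyl-H3K9 antibody with streptavidin donor and anti-IgG acceptor beads. Final levels are 20 nM enzyme, 500 nM peptide, 20 uM SAM; 2 h RT.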
JMJD2A Tudor inh: inhibitors of human JMJD2A Tudor domain | AlphaScreen JMJD2A-Tudor / H3K4me3 peptide binding | O75164 | Potency, µM (titrated, usually from 114 µM), inactives show at the highest dose activity change, negative = inhibition, usual class: inhibitors | 4.4% of 390,000 active; note: % is set by controls: 0 for no effect and ±100 for the full control effect; nearly all actives have a fitted effect of over 50% in size
* hit, by the source's call; ? = inconclusive; nt = no result given; [ ] = another dose, or the depositor's remark. An excerpt weighted towards active compounds, which were near 12% of everything screened. Calls come from the whole dose curve; as a rule, active = well fitted curve in the direction sought with a large enough effect; inconclusive = small, poorly fitted or top-dose-only effect, or another doubt; inactive = no such curve, though single readings can be large; an effect the other way counts as inactive or inconclusive. Potency is the fitted concentration of half-maximal effect.

SMILES	BAZ2B inh	HP1b chromo inh	Sfp PPTase inh	L3MBTL1 block	G9a block	JMJD2A Tudor inh
COc1ccc(NC(=O)C2CCCN(c3nnc(C)c4c(C)n(-c5ccccc5)nc34)C2)cc1Cl (centres undefined)	-30%	15%	nt	nt	?	-14%
COc1ccc(-c2nc(-c3cccs3)c(-c3cccs3)[nH]2)cc1O	45µM*	-39%	2%	nt	?	?
O=C(Cn1c(-c2cccs2)cc2ccccc21)N1CCN(c2ccccc2F)CC1	-12%	41%	nt	nt	-24%[59 µM]	-19%
CCN(C(=O)c1ccco1)c1nc(-c2ccc(OC)cc2)cs1	79µM*	5%	89µM*	-11%	15%	12%
Cc1cc(Cl)c(S(=O)(=O)NC2CCCCC2)cc1OCC(=O)Nc1nncs1	-18%	17%	-3%	-17%[11.4 µM]	18µM*	-3%
Cc1ccccc1NNC(=O)C(=O)NNc1ccccc1C	50µM*	?	-17%	-6%	?	18µM*
Cn1nnc(NC(=S)NC(=O)c2ccc(-c3ccc(Br)cc3)o2)n1	-13%	-7%	-15%	-1%	?	-4%
Cc1nnc(SC2CC(=O)N(c3ccccc3)C2=O)s1 (centres undefined)	2%	-7%	35µM*	1%	8.9µM*	12%
Cc1cc2c(cc1C)[n+](C)cn2CC(O)COCc1ccccc1 (centres undefined)	7%	5%	-3%	-1%	5.6µM*	?
CCN(CC)C1=CC2=CC(=C(C#N)C#N)CCC2CC1 (centres undefined)	-18%	16%	-4%	-2%	-26%[59 µM]	-15%
CCCCN(Cc1ccccc1)C(=O)c1oc(=O)c2ccccc2c1-c1ccc(C)cc1	nt	29%	nt	nt	-6%[59 µM]	-13%
COC(=O)C1=C(C)OC(N)=C(C#N)C1c1ccccc1F (centres undefined)	-2%	14%	-1%	-2%	-2%[59 µM]	-10%
COc1ccccc1OCC(=O)Nc1nc(-c2ccc(Br)cc2)ns1	-2%	27%	nt	nt	6%[59 µM]	-11%
C/C(=N\Nc1nc2ccccc2s1)c1cccs1	?	-16%	-56%	-22%	-45%[59 µM]	?
Cn1cccc1C(=O)OCC(=O)Nc1ccc2c(c1)OCO2	-23%	15%	22%	nt	-37%	7%
Cc1cc(F)ccc1S(=O)(=O)NCC(c1ccco1)S(=O)(=O)c1cccs1 (centres undefined)	13%	87%	nt	nt	13%[59 µM]	-6%
Clc1ccc(-c2csc(-c3nc(-c4ccc(Br)s4)cs3)n2)cc1	7%	26%	nt	nt	1%[59 µM]	-3%
O=C(NCc1ccccn1)C1CCCN(S(=O)(=O)c2ccccc2)C1 (centres undefined)	7%	48%	13%	9%	35µM*	-9%
CCCc1ccc(C(=O)NNc2cc(Cl)ccc2Cl)cc1	2%	14%	-3%	1%	?	-1%
CN(CC(=O)Nc1ccc(Cl)cc1F)S(=O)(=O)c1ccc2c(c1)n(C)c(=O)c(=O)n2C	-7%	32%	nt	nt	?	-8%
Cc1nc2sc(C(=O)Nc3ccc(F)cc3)c(N)c2c(-c2ccc(Br)cc2)c1C(=O)Nc1ccc(Cl)cc1	-2%	70%	nt	nt	-23%[59 µM]	11%
C/C(=N\Nc1ccc(C(=O)O)cc1)c1ccc(-n2ccnc2)cc1	-23%	32%	8%	-6%	13µM*	-29%
Cc1cccc(Nc2nc(-c3ccc4c(c3)OCCO4)cs2)c1	50µM*	-35%	-12%	nt	7.9µM*	?
Cc1ccc(C(C)C)c(OCCN2CCc3ccccc3C2)c1	16%	49%	2%	2%[2.29 µM]	8%[0.501 µM]	2%
CN1CCN(C2=C(Cl)C(=O)N(c3cccc(Cl)c3)C2=O)CC1	-11%	-7%	-23%	-11%	?	18µM*
SMILES	BAZ2B inh	HP1b chromo inh	Sfp PPTase inh	L3MBTL1 block	G9a block	JMJD2A Tudor inh
O=C(NCc1ccc(Cl)cc1)c1cccc(S(=O)(=O)N2CCCC2)c1	5%	79%	nt	3%	-51%[59 µM]	-8%
N#CC1=C(S)N(c2ccccc2)C(c2ccc(-c3ccccc3Cl)o2)NC1=O (centres undefined)	?	?	40µM*	2%	?	?
CCOC(=O)c1c(/N=C/C2=C(O)CC(C)(C)CC2=O)sc(C)c1C	13%	75%	-2%	4%	28%	-3%
Cc1cccc(NC(=O)C2CCN(C(=O)[C@@H]3Cc4ccccc4CN3)CC2)c1	-9%	31%	6%	nt	?	-14%
OCCCNC(=S)Nc1ccc2nc(-c3ccccn3)c(-c3ccccn3)nc2c1	0%	25%	-13%	3%	-14%	-25%
Cc1ccc(SCC(=O)OCC(=O)NC2CCCCCCC2)cc1	32%	79%	nt	16%	9%[0.501 µM]	21%
CCOC(=O)c1sc(NC(=O)Nc2ccccc2)cc1C	-29%	37%	35µM*	3%	?	-21%[57.1 µM]
NC(=S)NNC(=O)c1cccc(Cl)c1	29%	31%	?	nt	71µM*	6%
O=C(C[n+]1cccc2ccccc21)c1ccc(NC(=O)c2ccccc2)cc1	-25%	39%	5%	-14%	25µM*	-9%
O=C(Cn1c(SCCOc2ccccc2Cl)nc2ccccc21)N1CCCCC1	?	-6%	nt	nt	?	?
COc1ccc(C)cc1NC(=O)Cn1c(=O)oc2cc(S(=O)(=O)N3CCCCC3)ccc21	-37%	28%	nt	nt	-21%[59 µM]	-12%
CCOC(=O)Cn1c(=O)c2c(nc3n2CCN3c2ccc(CC)cc2)n(C)c1=O	31%	82%	nt	nt	8%[59 µM]	28%
CN(C)S(=O)(=O)N1CCC(Oc2ccc(C(=O)N3CCCCCCC3)cc2)CC1	56µM*	23%	10%	nt	?	-5%
O=C(O)Cc1ccc(C(=O)CSc2ccccc2)s1	50µM*	14%	-62%	?	56µM*	56µM*
COc1ccc(Nc2ncnc3sccc23)cc1	-7%	-2%	-9%	nt	45µM*	-9%
COCCn1c(=O)c(-c2ccccc2)nc2cnc(N3CCNCC3)nc21	nt	nt	22%	nt	-6%[12.7 µM]	nt
COc1cccc(Nc2nc(-c3cccc(N4C(=O)c5ccccc5C4=O)c3)cs2)c1	?	?	15%	-2%	14µM*	?
CCOc1ccc(S(=O)(=O)Nc2cccc(C(=O)N3CCN(c4ccc(OC)cc4)CC3)c2)cc1	?	-12%	-3%	nt	11µM*	?
Cc1ccc(NC(=O)C(=O)NCC(c2ccc3c(c2)OCO3)N2CCOCC2)cc1C (centres undefined)	3%	30%[57 µM]	nt	nt	14%[59 µM]	8%
CCn1c(SCC(=O)NCCc2ccccc2)nnc1-c1cccs1	8%	22%	4%	-7%	3%[59 µM]	-1%
C[C@H]1CCCC(=O)CCC/C=C/c2c(O)cc(O)cc2C(=O)O1	nt	nt	0%	nt	nt	nt
CCc1ccccc1NC(=O)C1(C)Cc2ccccc2C(=O)O1 (centres undefined)	5%	23%	nt	nt	7%[59 µM]	-5%
